Results filed as inconclusive are left out. Where a call stands in place of a potency, no number is given. The source made the active and inactive calls. The call rests on the fitted dose curve; in most records, active means well fitted curve in the direction sought with a large enough effect; inconclusive means small, poorly fitted or top-dose-only effect, or another doubt; inactive means no such curve, though single readings can be large; an effect the other way counts as inactive or inconclusive. Where a SMILES comes first, the peptide text is derived from it. The star is where a group is joined. βNA = c1ccc2cc(N*)ccc2c1; Cbz = O=C(OCc1ccccc1)*
test: P-glycoprotein substrates identified in KB-3-1 adenocarcinoma cell line, qHTS therapeutic library screen (AID 1346986); conditions: KB-3-1 parental cells viability, CellTiter-Glo, 72 h; series mostly up to 44.5 µM; further: nearly all actives have a fitted effect of over 60% in size
Summary of the method: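 72 h cell-killing screen, 500 cells/well, CellTiter-Glo luminescence. Paired lines KB-3-1/KB-8-5-11; P-gp dependence checked by tariquidar co-treatment and HEK-293 MDR-19 versus empty-vector cells.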

Molecule	Potency
CC1(C)CC=C(c2cnc3ccccc3c2)c2cc(C(=O)Nc3ccc(C(=O)O)cc3)ccc21	inactive
CCCCCOC(=O)Nc1nc(=O)n(C2O[C@H](C)[C@@H](O)[C@H]2O)cc1F (some centres not stated)	inactive
COc1ccnc(CCc2nc3ncccc3[nH]2)c1	inactive
H-DPPDPDRFYGMM-NH2	inactive
CC(C)CC(NC(=O)OCc1ccccc1)C(=O)NC(CC(C)C)C(=O)NC(CCC(=O)O)C(=O)Nc1ccc2ccccc2c1 (stereo not drawn) (Cbz-Leu-Leu-Glu-βNA; configuration not given here)	inactive
COc1cc(/C=C/C(=O)OCC2OC(OC3(CO)OC(CO)C(O)C3O)C(O)C(O)C2O)ccc1O (configuration not stated)	inactive
O=C(/C=C/c1ccc(O)cc1)OC[C@H]1O[C@@H](O/C(=C\c2ccccc2)C(=O)O)[C@H](O)[C@@H](O)[C@@H]1O	inactive
C=C1C[C@H](O)[C@@H](O)[C@@]2(C)C1[C@@H](O)[C@H]1OC(=O)C3[C@@H](C)[C@@H](O)[C@H](O)C2[C@]31C (some centres not stated)	inactive
COc1cnc(-n2cnc(C)n2)c2[nH]cc(C(=O)C(=O)N3CCN(C(=O)c4ccccc4)CC3)c12	inactive
CC(C)CC(c1c(O)c(C=O)c(O)c(C=O)c1O)C1CCC(C)(O)C2CC(C(C)(C)O)CCC12C (configuration not stated)	inactive
O=C(Nc1ccccc1)Nc1ccc(-c2ccc(C(=O)C3CCCC3C(=O)O)cc2)cc1 (configuration not stated)	inactive
C[C@@]1(C(=O)O)CCC[C@@]2(C)C3=CC[C@H]4C[C@@]3(CC[C@H]12)CC4(O)CO (some centres not stated)	inactive
O=C(N[C@H](Cc1ccccc1)C(=O)O)c1sc2cc(F)ccc2c1Cl	inactive
CCc1nnc(NS(=O)(=O)c2ccc(NC(=S)NC(=O)/C=C/c3ccc(F)cc3)cc2)s1	inactive
COc1cccc(OC)c1-c1cc(C(=O)N[C@@H](CC(C)C)C(=O)O)nn1-c1ccnc2cc(Cl)ccc12	inactive
O=C(O)c1ccc(NC(=O)[C@H](CC2CCCC2)n2cnc(C(F)(F)F)c2)nc1	inactive
CC(=O)OC12CC(C)C(OC(=O)c3ccccc3)C1/C=C(/C)C(OC(=O)c1ccccc1)CC(=O)C(C)(C)/C=C/C(C)C2=O (configuration not stated)	inactive
CC1=CC(=O)CC(C)(C)[C@@]1(O)/C=C/C(C)O[C@@H]1O[C@H](CO)[C@@H](O)[C@H](O)[C@H]1O (some centres not stated)	inactive
C=C[C@H]1[C@H](O[C@@H]2O[C@H](CO)[C@@H](O)[C@H](O)[C@H]2O)OC=C2C(=O)N3Cc4c([nH]c5ccccc5c4=O)[C@@H]3C[C@H]21	inactive
COc1c2cc(c(O[C@@H]3O[C@H](CO)[C@@H](O)[C@H](O)[C@H]3O)c1OC)CCCCC(O)CCc1ccc(O)c-2c1 (some centres not stated)	inactive
C=C(C(=O)OC)[C@]12O[C@@](C)(CC[C@@]3(O)/C(=C\C)C(=O)O[C@]3(C)C[C@@H]1OC(=O)C(CO)CN1CCCC1C(=O)O)CC2=O (some centres not stated)	inactive
COC(=O)C1=CO[C@@H](O[C@@H]2O[C@H](CO)[C@@H](O)[C@H](O)[C@H]2O)C2C1CC(O)C2C (some centres not stated)	inactive
CC(=O)NC(Cc1c[nH]c2ccccc(=O)c12)C(=O)O (configuration not stated)	inactive
O=C(c1c2ccccc2cc2ccccc12)N1CCC(N2CCC[C@@H](C(=O)N3CCOCC3)C2)CC1	inactive
COc1ccc(CCC(=O)c2c(O)cc(O[C@@H]3O[C@H](CO)[C@@H](O)[C@H](O)[C@H]3O[C@@H]3O[C@@H](C)[C@H](O)[C@@H](O)[C@H]3O)cc2O)cc1O	inactive
CC1=C2CC(C)(C)CC2C(O)C2=C(C1)C(=O)OC2O (configuration not stated)	inactive
COCCN1CCC(C(=O)NO)(S(=O)(=O)c2ccc(Oc3ccc(OC(F)(F)F)cc3)cc2)CC1	inactive
Cc1ccccc1NC(=O)Nc1ccc(CN2C(=O)N([C@@H](CC(C)C)C(=O)N[C@@H](CC(=O)O)c3ccccc3)C(=O)C2(C)C)cc1	inactive

test: P-glycoprotein substrates identified in KB-8-5-11 adenocarcinoma cell line, qHTS therapeutic library screen (AID 1346987); conditions: KB-8-5-11 (P-gp overexpressing) viability, CellTiter-Glo, 72 h; series mostly up to 44.5 µM; further: nearly all actives have a fitted effect of over 65% in size
Summary of the method: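 Compounds are pinned in dose-response onto KB-8-5-11 cells (500 cells/well, colchicine-free medium) and left 72 h at 37 degree C. CellTiter-Glo luminescence then yields AC50 values.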

Molecule	Potency
CC1(C)CC=C(c2cnc3ccccc3c2)c2cc(C(=O)Nc3ccc(C(=O)O)cc3)ccc21	inactive
CCCCCOC(=O)Nc1nc(=O)n(C2O[C@H](C)[C@@H](O)[C@H]2O)cc1F (some centres not stated)	inactive
Nc1c(-c2ccccc2)nc(Cl)c2c(O)n[nH]c(=O)c12	inactive
COc1ccnc(CCc2nc3ncccc3[nH]2)c1	inactive
O=C(OC[C@H]1O[C@@H](Oc2ccccc2COC(=O)C2(O)C=CCCC2O)[C@H](O)[C@@H](O)[C@@H]1O)c1ccccc1 (some centres not stated)	inactive
H-DPPDPDRFYGMM-NH2	inactive
COc1cc(O)c2c(c1Cl)CC(C)OC2=O (configuration not stated)	inactive
CC(C)CC(NC(=O)OCc1ccccc1)C(=O)NC(CC(C)C)C(=O)NC(CCC(=O)O)C(=O)Nc1ccc2ccccc2c1 (stereo not drawn) (Cbz-Leu-Leu-Glu-βNA; configuration not given here)	inactive
COc1cc(/C=C/C(=O)OCC2OC(OC3(CO)OC(CO)C(O)C3O)C(O)C(O)C2O)ccc1O (configuration not stated)	inactive
O=C(/C=C/c1ccc(O)cc1)OC[C@H]1O[C@@H](O/C(=C\c2ccccc2)C(=O)O)[C@H](O)[C@@H](O)[C@@H]1O	inactive
C=C1C[C@H](O)[C@@H](O)[C@@]2(C)C1[C@@H](O)[C@H]1OC(=O)C3[C@@H](C)[C@@H](O)[C@H](O)C2[C@]31C (some centres not stated)	inactive
COc1cnc(-n2cnc(C)n2)c2[nH]cc(C(=O)C(=O)N3CCN(C(=O)c4ccccc4)CC3)c12	inactive
COC(=O)C(CC1(OC(=O)C(C)C)c2ccccc2N2C(=O)C(C)(C)N(O)C21)n1cnc2ccccc2c1=O (configuration not stated)	inactive
CC(C)CC(c1c(O)c(C=O)c(O)c(C=O)c1O)C1CCC(C)(O)C2CC(C(C)(C)O)CCC12C (configuration not stated)	inactive
O=C(Nc1ccccc1)Nc1ccc(-c2ccc(C(=O)C3CCCC3C(=O)O)cc2)cc1 (configuration not stated)	inactive
C[C@@]1(C(=O)O)CCC[C@@]2(C)C3=CC[C@H]4C[C@@]3(CC[C@H]12)CC4(O)CO (some centres not stated)	inactive
O=C(N[C@H](Cc1ccccc1)C(=O)O)c1sc2cc(F)ccc2c1Cl	inactive
C=C1CC[C@@H]2[C@@](C)(CO[C@@H]3O[C@H](CO)[C@@H](O)[C@H](O)[C@H]3O)[C@H](O)CC[C@@]2(C)[C@@H]1CC/C(C)=C/CO[C@@H]1O[C@H](CO)[C@@H](O)[C@H](O)[C@H]1O	inactive
CCc1nnc(NS(=O)(=O)c2ccc(NC(=S)NC(=O)/C=C/c3ccc(F)cc3)cc2)s1	inactive
COc1cccc(OC)c1-c1cc(C(=O)N[C@@H](CC(C)C)C(=O)O)nn1-c1ccnc2cc(Cl)ccc12	inactive

Molecule	Potency
O=C(O)c1ccc(NC(=O)[C@H](CC2CCCC2)n2cnc(C(F)(F)F)c2)nc1	inactive
CC(=O)OC12CC(C)C(OC(=O)c3ccccc3)C1/C=C(/C)C(OC(=O)c1ccccc1)CC(=O)C(C)(C)/C=C/C(C)C2=O (configuration not stated)	inactive
CC(C)c1ccc2c(c1)C(O)CC1C(C)(C(=O)O)CCCC21C (configuration not stated)	inactive
CC1=CC(=O)CC(C)(C)[C@@]1(O)/C=C/C(C)O[C@@H]1O[C@H](CO)[C@@H](O)[C@H](O)[C@H]1O (some centres not stated)	inactive
C=C[C@H]1[C@H](O[C@@H]2O[C@H](CO)[C@@H](O)[C@H](O)[C@H]2O)OC=C2C(=O)N3Cc4c([nH]c5ccccc5c4=O)[C@@H]3C[C@H]21	inactive
CC1=CCC[C@@H]2[C@@](C)(CCc3ccoc3)[C@H](C(=O)O)CC[C@@]12C	inactive
CC1=C2CC(=O)C(C)CC/C=C(\C)CC2OC1=O (configuration not stated)	inactive
COc1c2cc(c(O[C@@H]3O[C@H](CO)[C@@H](O)[C@H](O)[C@H]3O)c1OC)CCCCC(O)CCc1ccc(O)c-2c1 (some centres not stated)	inactive
C=C(C(=O)OC)[C@]12O[C@@](C)(CC[C@@]3(O)/C(=C\C)C(=O)O[C@]3(C)C[C@@H]1OC(=O)C(CO)CN1CCCC1C(=O)O)CC2=O (some centres not stated)	inactive
COC(=O)C1=CO[C@@H](O[C@@H]2O[C@H](CO)[C@@H](O)[C@H](O)[C@H]2O)C2C1CC(O)C2C (some centres not stated)	inactive
CSCC1OC(n2cnc3c(=O)[nH]cnc32)C(O)C1O (configuration not stated)	inactive
CC(=O)NC(Cc1c[nH]c2ccccc(=O)c12)C(=O)O (configuration not stated)	inactive
O=C(c1c2ccccc2cc2ccccc12)N1CCC(N2CCC[C@@H](C(=O)N3CCOCC3)C2)CC1	inactive
COc1ccc(CCC(=O)c2c(O)cc(O[C@@H]3O[C@H](CO)[C@@H](O)[C@H](O)[C@H]3O[C@@H]3O[C@@H](C)[C@H](O)[C@@H](O)[C@H]3O)cc2O)cc1O	inactive
CC1=C2CC(C)(C)CC2C(O)C2=C(C1)C(=O)OC2O (configuration not stated)	inactive
COCCN1CCC(C(=O)NO)(S(=O)(=O)c2ccc(Oc3ccc(OC(F)(F)F)cc3)cc2)CC1	inactive
Cc1ccccc1NC(=O)Nc1ccc(CN2C(=O)N([C@@H](CC(C)C)C(=O)N[C@@H](CC(=O)O)c3ccccc3)C(=O)C2(C)C)cc1	inactive
Cc1cc(C)c2nc(-c3ccccn3)cc(C(=O)Nc3ccc(S(=O)(=O)Nc4onc(C)c4C)cc3)c2c1	inactive
CC(C)(O)[C@@H]1CC[C@]2(CO)[C@@H](O)CC[C@](C)(O)[C@H]2[C@@H]1O[C@@H]1O[C@H](CO)[C@@H](O)[C@H](O)[C@H]1O	inactive

From PubChem BioAssay (NCATS)
